Unmarked numbers belong to inactive results.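 The calls were made as follows: active = MAPPIT score above the 99th percentile of random reference set scores in the same batch; inactive = at or below it.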
Assays:
Assay in all cases: MAPPIT interaction score (arbitrary units); higher = stronger binary interaction signal, active = hit call of the paper
CG15369 = conditions: MAPPIT configuration: N-N; pair source set: Finley_Y2H
CG32548 = conditions: MAPPIT configuration: N-N; pair source set: Finley_Y2H
CG15347 = conditions: MAPPIT configuration: N-C; pair source set: screen_3
CG15126 = conditions: MAPPIT configuration: N-N; pair source set: Curagen_high_conf
Slob = conditions: MAPPIT configuration: N-N; pair source set: Curagen_high_conf
CG14563 = conditions: pair source set: RRS
CG17162 = conditions: MAPPIT configuration: N-C; pair source set: screen_3
Dlc90F = conditions: MAPPIT configuration: N-N; pair source set: Lit-BS-16
CG1532 = conditions: MAPPIT configuration: N-N; pair source set: Finley_Y2H
CG7560 = conditions: MAPPIT configuration: N-N; pair source set: Finley_Y2H
CG14764 = conditions: MAPPIT configuration: N-N; pair source set: Curagen_low_conf
CG6933 = conditions: MAPPIT configuration: N-N; pair source set: Lit-BS-16
CG14818 = conditions: MAPPIT configuration: N-N; pair source set: screen_2
Tm1 = conditions: MAPPIT configuration: N-N; pair source set: screen_1
dgrn = conditions: MAPPIT configuration: N-N; pair source set: screen_1
CG15211 = conditions: MAPPIT configuration: N-N; pair source set: screen_2
ReepB = conditions: MAPPIT configuration: N-C; pair source set: screen_3
CG14535 = conditions: MAPPIT configuration: N-N; pair source set: screen_2
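Also: HEK293T cells with Epo stimulation, STAT-responsive firefly luciferase reporter, fold induction versus unstimulated cells divided by the larger fold induction of two negative controls lacking either bait or prey.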

B1: Gel (protein)
chain: MDASGAATMAVLSSLLVFLALSSSLCSAGTLNARPAFPVQSGEIQPSGQNSKQAARRVMHPSFANAGRTPGLEIWRIENFEPVIYPKTNYGKFYTGDSFIVLNTIENKKDKKLSWDVHFWLGLETSTDEAGAAAILTVQLDDLLNGGPVQHREVQDHESQLFLSYFKNGIRYEQGGVGTGFKHVETNAQGETRLFQVKGKRNVRVRQVNLSVSSMNTGDCFILDAGSDIYVYVGSQAKRVEKLKAISAANQIRDQDHNGRARVQIVDDFSTDADKQHFFDVLGSGSADQVPDESTADEDSAFERTDAAAVSLYKVSDASGKLKVDIIGQKPLTQAMLDTRECFILDTGSGIFVWVGKGATQKEKTDAMAKAQEFLRTKKYPAWTQIHRIVEGSESAPFKQYFDTWRDAGMSHSRLIRSALGIGSDELLNDDEIDSVVTQLKKSGGRAFGFMPDHGQNVIETITQYVAKPGSDEIVVSTVPFDEKLPLLGFASYVLTYNYEANNGDTGSLTYVWHGVKASAAARKRAFEEGLVGSKDGLLVQTNQGHEPRHFYKIFKGKLLTSFTALPVTAQLFRIRGTVESDVHASEVAADSSSLASSDAFVLHSGKSHKIYIWNGLGASAFEKQAAVDRFSDYWDDVELEQVEEGAEPDEFWEELNGEGQYDRSLGDDGAPLLESRLFHCHLSSGGFLKVEEVAQYEQEDLDSDDIMLLDAGDEIYLWVGYGVSEEENGKLLDTAKLYFNLEPTARSFDTVSIIRVPQGKEPRVFKRMFPNWDDNYWQNQPSYEDMKQLVIDANNEV
- MAPPIT interaction score (CG15369): 0.935
- MAPPIT interaction score (CG32548): 0.0886

B2: aph-1 (protein)
chain: MTLPEFFGCTFIAFGPPFALFVFTIANDPVRIIILIAAAFFWLLSLLISSLWYALIPLKEFLAFGVVFSVCFQEAFRYIIYRILRSTEQGLHAVAEDTRVTDNKHILAYVSGLGFGIISGMFALVNVLADMSGPGTMGLKGGTELFFVTSAAQALSIILLHTFWSVIFFNAFDTNNYIHIGYVVFSHLFVSLITLLNANELYTTTLLINYLVTILTGVLAFRVAGGTSRSFRKFITCQ
- MAPPIT interaction score (CG15347): 3.73

B3: Fem-1 (protein)
chain: MHAELYRTRKRWYESAWPGAGFWRGANDTLPVTNYITYPANFDQPDGQSLTPLTMAAMMGNVKFVKTLLSHYDVDLDRECNVIYDGMVVYGATALWVAAGMGHLQIVKMLVQAGAAINHNTKAQSSPLRAACYEGRLDIVEFLIDNGADVNATNLFNNNTLMIAAYKGHHLVVKTLLQNGSRANDQALCGATALHYAAESGHLDVVVALLDHGATLKKNELGITPALQAAERLHEDVLEAFIERPELMSLEEQITALELLGATYANDKIKYDVNKAYGYLLRAMQLRYSNPRGVIRKRVQPTVPAYDNWLETENLPELYAIKLNHHSIHMESLAIRERILGRNNPELPQAIIYRGAVMADQGRFYQCQVLWNYAIDLRMRNNVSVDRDLLRFAQLFAQILRVENHNLTLDHVLPVLAKCQQEIENNKFKIKEAKPNACPSLWQDQNNQNCITALYLIKIVTHLARRKKDQNIDEEHIQQLFLVVRKFIQNDTRLQDGQTLLHIAVNGVMPVDEFYTNEMCRFPCYATALVLVHCGASVVAVDSDRNTPLHILVTKVNTTQDRQAEMARILELFVEAGAHLDAVNAAGQTAATACKLPILANRLHAHQNAHTSLKCLAARSIATNRLNFKGLIPTQLEAFIQMHSVRKVLP
- MAPPIT interaction score (CG15126): 2.87 (active)
- MAPPIT interaction score (Slob): 0.0788

B4: Mettl2 (protein)
chain: MLTTSSSTMLGKYGWQILRRLASKSWEHTRQRKKPSGAGSRVLTDAREVFEFNAWDHVQWDEEQELAAKAAVAKNSTSKMEAEQKERFQTDAPKFWDSFYGIHDNRFFKDRHWLFTEFPELAPLAADSAVLQPRSIFELGCGVGNTILPLLQYSSEPQLKVFGCDFSARAIEILRSQRQFDEKRCEVFVMDATLDHWQVPFEENSQDIIVMIFVLSAIEPKKMQRVLDNCYRYLRPGGLLLFRDYGRYDLAQLRFKSGKCMEDNFYVRGDGTMVYFFTEEELRGMMTQAGLQEEQLIVDRRLQVNRCRGLKMYRVWIQTKFRKPL
- MAPPIT interaction score (CG14563; MAPPIT configuration: N-C): 0.238
- MAPPIT interaction score (CG14563; MAPPIT configuration: N-N): -0.0268
- MAPPIT interaction score (CG17162): 1.73
- MAPPIT interaction score (Dlc90F): 0.581

B5: sel (protein)
chain: MLTKALILFGLLALAQGYSFTSREVKCHVCKAVVTELEEAIAKEDPHKMADVSGFRLDAQGNSISKKVRLVKSEMFLTELMEKICEKMDDYLKATYKSNGKFTLLKMIINGQMNPDSSLVDFVQDGDLNKSLGHFCNEVLEDNDEIFVKAFQAEELGNDLDIKICSEQASYCDESPVQEEYDFDGKEEL
- MAPPIT interaction score (CG1532): -0.121
- MAPPIT interaction score (CG7560): 0.327

B6: cad (protein)
chain: MVSHYYNTLPYTQKHSAANLAYASAAGQPWNWTPNYHHTPPNHQFLGDVDSSHAAHHAAAAHQMYYNSHHMFHSAAAASAGEWHSPASSTADNFVQNVPTSAHQLMQQHHHHHAHASSSSASSGSSSSGGAPGAPQLNETNSSIGVGGAGGGGGVGGATDGGPGSAPPNHQQHIAEGLPSPPITVSGSEISSPGAPTSASSPHHHLAHHLSAVANNNNNNNNNNNSPSTHNNNNNNNSVSNNNRTSPSKPPYFDWMKKPAYPAQPQPGKTRTKDKYRVVYTDFQRLELEKEYCTSRYITIRRKSELAQTLSLSERQVKIWFQNRRAKERKQNKKGSDPNVMGVGVQHADYSQLLDAKAKLEPGLHLSHSLAHSMNPMAAMNIPAMRLHPHLAAHSHSLAAVAAHSHQLQQQHSAQMSAAAAVGTLSM
- MAPPIT interaction score (CG14764): -0.0445
- MAPPIT interaction score (CG6933): -0.219

B7: Nep3 (protein)
chain: MTRYKQTEFTEDDSSSIGGIQLNEATGHTGMQIRYHTARATWNWRSRNKTEKWLLITTFVMAITIFTLLIVLFTDGGSSDATKHVLHVQPHQKDCPSGNELPCLNKHCIFASSEILKSIDVTVDPCDDFYGYSCNQWIKNNPIPEGKSTWGTFGKLEQMNQLIIRNVLEKPAKSFKSDAERKAKVYYESCLDADEHMEKLGAKPMNDLLLQIGGWNVTKSGYNVANWTMGHTLKILHNKYNFNCLFGWAIGEDDKNSSRHVIQIDQGGLTLPTADYYNNKTDNHRKVLNEYIEYMTKVCVLLGANESDARAQMIGVINFEKKLANITIPLEDRRNEEAMYHPMQLRQLSKLAPFLNWTDHFDNAMQMVGRRVTDDEVVVVYAPDFLKNLSDIILKMEQTEEGKITLNNYLVWQAVRTLTSCLSKPFRDAYKGVRKALMGSDGGEEIWRYCVSDTNNVVGFAVGAIFVRQAFHGESKPAAEQMIAEIREAFKMNLQNLTWVDKQTREKAIEKANQISDMIGFPDYILDPVELDKKYAELNITPNAYFENNIQVAIYNLKSNLKRLDQPVNKTNWGMTPQTVNAYYTPTKNQIVFPAGILQTPFFDINNPKSLNFGAMGVVMGHELTHAFDDQGREYDKFGNINRWWDSKSIERFNEKSECIARQYSGYKMNGRTLNGKQTLGENIADNGGLKAAYHAYQRTKSDRDVDILKLPGLNLTHSQLFFVSFAQVWCSSTTDETNLLQMEKDPHSPSQFRVIGTLSNMKEFAEVFQCKPGKRMNPTEKCEVW
- MAPPIT interaction score (CG15347): -1.12

B8: CG10681 (protein)
chain: MSHLGLADVHQSEDATPDLESFTGFGNSAAEAFIQSLAGMVNQGDVETMIRAQKQMLQRFEKTNEMLLNCNALSQSRLKSASEDFKRHVKCLSEMKKDLDYIFRKIRIIKQKLQSQFPAIYAEVQPQRSSLAEEAEDDTEAQAKKTAETPAPAAAKPVLSTKKSAATIEYVQMEEAVDNGTVEIENELIKRVCSVETANPNDSSDCTSEDTG
- MAPPIT interaction score (CG14818): 5 (active)
- MAPPIT interaction score (Tm1): 2.36
- MAPPIT interaction score (dgrn): 0.165

B9: GluProRS (protein)
chain: MSIKLKANLNNPPISGLATAHLINGTVPVEIVWSKEETSLQFPDNRLLVCHSNNDVLRALARAAPDYKLYGETAIERTQIDHWLSFSLTCEDDISWALSFLDKSIAPVTYLVANKLTIADFALFNEMHSRYEFLAAKGIPQHVQRWYDLITAQPLIQKVLQSLPEDAKVKRSPQSSKEQTPAKTGERKQEGKFVDLPGAEMGKVVVRFPPEASGYLHIGHAKAALLNQYYALAFQGTLIMRFDDTNPAKETVEFENVILGDLEQLQIKPDVFTHTSNYFDLMLDYCVRLIKESKAYVDDTPPEQMKLEREQRVESANRSNSVEKNLSLWEEMVKGSEKGQKYCVRAKIDMSSPNGCMRDPTIYRCKNEPHPRTGTKYKVYPTYDFACPIVDAIENVTHTLRTTEYHDRDDQFYWFIDALKLRKPYIWSYSRLNMTNTVLSKRKLTWFVDSGLVDGWDDPRFPTVRGIIRRGMTVEGLKEFIIAQGSSKSVVFMNWDKIWAFNKKVIDPIAPRYTALEKEKRVIVNVAGAKVERIQVSVHPKDESLGKKTVLLGPRIYIDYVDAEALKEGENATFINWGNILIRKVNKDASGNITSVDAALNLENKDFKKTLKLTWLAVEDDPSAYPPTFCVYFDNIISKAVLGKDEDFKQFIGHKTRDEVPMLGDPELKKCKKGDIIQLQRRGFFKVDVAYAPPSGYTNVPSPIVLFSIPDGHTKDVPTSGLKVNAPDAKATKKASSPVSSSGQASELDSQISQQGDLVRDLKSKKAAKDQIDVAVKKLLALKADYKSATGKDWKPGQTSASSAPVPAASSSSANDAVSVNASIVKQGDLVRDLKGKKASKPEIDAAVKTLLELKAQYKTLTGQDWKPGTVPTTAAPSASAAPSVGVNDSVAQILSQITAQGDKVRELKSAKADKATVDAAVKTLLSLKADYKAATGSDWKPGTTAPAPAAAPVKVKQEKNPDPASVLTVNTLLNKIAQQGDKIRQLKSAKSEKSLVEAEVKLLLALKTDYKSLTGQEWKPGTVAPAPTTVNVIDLTGGDSGSDVGSVLSKIQAQGDKIRKLKSEKAAKNVIDPEVKTLLALKGEYKTLSGKDWTPDAKSEPAVVKKEASPVSMASPAKDELTQEINAQGEKVRAAKGNKAAKEVIDAEVAKLLALKAKYKEVTGTDFPVAGRGGGGGGGSAKKAPKEAQPKPAKPVKKEPAADASGAVKKQTRLGLEATKEDNLPDWYSQVITKGEMIEYYDVSGCYILRQWSFAIWKAIKTWFDAEITRMGVKECYFPIFVSKAVLEKEKTHIADFAPEVAWVTKSGDSDLAEPIAVRPTSETVMYPAYAKWVQSYRDLPIRLNQWNNVVRWEFKQPTPFLRTREFLWQEGHTAFADKEEAAKEVLDILDLYALVYTHLLAIPVVKGRKTEKEKFAGGDYTTTVEAFISASGRAIQGATSHHLGQNFSKMFEIVYEDPETQQKKYVYQNSWGITTRTIGVMIMVHADNQGLVLPPHVACIQAIVVPCGITVNTKDDERAQLLDACKALEKRLVGGGVRCEGDYRDNYSPGWKFNHWELKGVPLRLEVGPKDLKAQQLVAVRRDTVEKITIPLADVEKKIPALLETIHESMLNKAQEDMTSHTKKVTNWTDFCGFLEQKNILLAPFCGEISCEDKIKADSARGEEAEPGAPAMGAKSLCIPFDQPAPIAASDKCINPSCTNKPKFYTLFGRSY
- MAPPIT interaction score (CG15211): 0.0202
- MAPPIT interaction score (ReepB): 1.56

B10: Deaf1 (protein)
chain: MEQVDSSTELHLNRKDLAALAEDVVKEEVILESSSHHHHHHHHQLDTKVRMVTSSSNDNSGSGGASGGTSGAGGGNGGGGVVSVPVSLPIGSMITGTTFNVITPDQLPPHFKPMLCVDNNGYLSGSTVSMGNDLKTIVIQQQQTQPGGGGGGANNAGTNTTATNTIGLNHDGSGSNNSHDSLATLEHAAGGASGVGGGGGGTGGGSSGWSENPSTQHNEVFQIRCKTTCAELYRSKLGSGGRGRCVKYKDKWHTPSEFEHVCGRGSSKDWKRSIKYGGKSLQSLIDEGTLTPHATNCSCTVCCDDEAGESASGPVRLFTPYKRRKRNQTDLDMESGPKRKRNTHHSNNNNSNTNNNNTSGSGANNCVDVTAAVAAATASVVDENNMFLSEENITSKDEPWAALNDSLDTSTELVDQSQMGNTYERETFVVNINDGSSIAVLDTSQSMKNIEHVYCTMVKATNDFKRMLNDMKQSFERRIEVLQKERDAAVSAMRVQVHADIDDPNISGSLHGNEIISAKKCANCNREALAECSLCRKTPYCSEFCQRKDWNAHQVECTRNPQTTTQQVMLLIDDQS
- MAPPIT interaction score (CG14535): 0.95
